Laboratory results: PubChem BioAssay AID652057 (Broad Institute, 2013)
Among all 1,400 compounds or so, about 1,000 (71%) were called active. The rule behind the calls is not given here. The set was probably picked from earlier hits. A selection follows. Potency and affinity values are given separately.

test: blockers of HIV-1 envelope-mediated cell-cell fusion – cherry-pick, dose response (AID 652057); settings: HeLa-JRFL Env/CEM21 cell fusion, luciferase; series mostly up to 35 µM; activity change, negative = inhibition: at the top concentration

Activity change, negative = inhibition, inactive:
COC(=O)c1ccc(NC(=O)c2ccc(CN3CCOCC3)cc2)cc1 12.6%
OC1(c2ccc(OC(F)F)cc2)CSC(=Nc2cccnc2)N1C1CC1 (configuration not stated) -12.4%
Cc1cc(Cl)c(S(=O)(=O)N2CCCC2)cc1OCC(=O)NC1CCCCC1 -17.4%
CN(C)S(=O)(=O)c1ccc(C(=O)Nc2nc(-c3cccs3)cs2)cc1 7.84%
COCCCn1c(-c2ccc(S(=O)(=O)N3CCOCC3)cc2)csc1=Nc1ccccc1 3.27%
CCCC(=O)Nc1ccc2c(c1)C(=O)N(C)C[C@@H](OC)[C@@H](C)CN(Cc1nccs1)[C@@H](C)CO2 -10.4%
COCC(=O)Nc1ccc2c(c1)C(=O)N(C)C[C@@H](OC)[C@@H](C)CN(C)[C@H](C)CO2 24.4%
C=CC[n+]1c(-c2ccc(C)cc2)csc1NNC(=O)Nc1ccccc1 -18.4% [at 16 µM]
O=C1c2cccc(OCc3ccc(F)cc3)c2CCN1Cc1ccccc1 -36.6%
NC(=S)c1ccc(OCCCc2ccccc2)cc1 19.6%
O=C(C[C@H]1C[C@@H]2c3cc(NC(=O)C4CCC4)ccc3O[C@@H]2[C@@H](CO)O1)NCc1ccc2c(c1)OCO2 24.8%
C=CCOc1c(Br)cc(CNc2ccc(NC(=O)C(C)C)c(OC)c2)cc1OC 15.3%
CC1(C)N=C(N)N=C(N)N1CCCCc1ccccc1 -26.4%
COc1cc(-c2c(-c3cc(OC)c(OC)c(OC)c3)noc2C)ccc1F 54.8%
O=C(CNC(=O)c1cccc(-n2cccc2)c1)Nc1ccccc1Br 5.83%
COc1ccccc1S(=O)(=O)Nc1ccc2c(c1)C(=O)N(C)C[C@@H](OC)[C@@H](C)CN[C@@H](C)CO2 11.4%
CCCNC(=O)C[C@H]1C[C@H]2c3cc(NC(=O)CN(C)C)ccc3O[C@H]2[C@@H](CO)O1 15.8%
COc1ccc(NC(=O)c2ccc(Cl)c(S(=O)(=O)N3CCc4ccccc4C3)c2)cn1 -27.9%
O=C(Nc1ccc(F)cc1)Nc1ccc2c(c1)[C@@H]1C[C@H](CC(=O)N3CCCCC3)O[C@@H](CO)[C@@H]1O2 -5.66%
COc1ccccc1Oc1ccc(S(=O)(=O)NCc2ccccn2)cc1 -14.1%
O=C(Nc1ccc(Oc2ccccc2)cc1)c1csc([C@H]2C[C@H](O)[C@@H](CO)O2)n1 -10.4%
COc1ccc(OC)c(-c2cc(C(=O)Nc3c(C)nn(Cc4ccc(Cl)cc4)c3C)no2)c1 -26%
CCCCS(=O)(=O)N1CCN(C(=O)C(=O)c2cccc(C(F)(F)F)c2)CC1 10.8%
CCS(=O)(=O)Nc1ccc2c(c1)C(=O)N(C)C[C@H](OC)[C@@H](C)CN(C(=O)C1CCC1)[C@H](C)CO2 12.2%
CN(C)Cc1cn(CC[C@@H]2CC[C@H](N)[C@H](CO)O2)nn1 24.1%
Nc1nonc1C(=O)NCCNCc1cc(Br)ccc1OCc1ccccc1F -12.6%
CN1CCN(C(=O)C[C@H]2C[C@@H]3c4cc(NS(C)(=O)=O)ccc4O[C@@H]3[C@H](CO)O2)CC1 9.51%
CCCCOc1ccc(S(=O)(=O)Nc2cccnc2)cc1 6.53%
O=C(Nc1ccc(C(=O)OC2CCCCC2)cc1)c1ccncc1 13.6%
C[C@H]1CN([C@@H](C)CO)C(=O)c2cccc(NC(=O)c3ccncc3)c2O[C@@H]1CN(C)C(=O)Nc1cccc2ccccc12 0.94%
C[C@H](CO)N1C[C@H](C)[C@@H](CN(C)C(=O)Nc2cccc3ccccc23)OCCCC[C@H](C)Oc2ccc(N(C)C)cc2C1=O -30.6%
O=C(NCc1cccnc1)c1c[nH]c2cc3c(cc2c1=O)OCCO3 47.4%
O=C(C[C@@H]1C[C@H]2c3cc(NC(=O)Nc4ccccc4)ccc3O[C@H]2[C@H](CO)O1)NCc1cccnc1 -1.52%
COc1cc(CSc2nnnn2-c2ccc(C)cc2)cc(OC)c1OC -1.13%
c1ccc2c(c1)ncn2CCCCOc1ccc2c(c1)CCC2 1.92% [at 16 µM]
Cc1ccc(Cn2ncc3c(N4CCN(Cc5ccc(Cl)cc5)CC4)ncnc32)cc1 -11.6%
COc1ccc(C)cc1NC(=O)CCNS(=O)(=O)c1ccc2c(c1)CC(C)N2C(C)=O (configuration not stated) -12.8%
COc1ccc(OCC(=O)Nc2ccccc2N2CCCCC2)cc1 39.9%
CCOC(=O)C1CCN(C(=O)c2ccc3c(c2)C(=O)N(c2ccccc2C)C3=O)CC1 35.1%
OCC[C@@H]1C[C@@H](O)[C@H](O)[C@]2(OCc3ccccc32)O1 -4.52%
Cc1ccc(Cn2ncc3c(N4CCN(c5ccc(C)cc5)CC4)ncnc32)cc1 35%
c1ccc2c(c1)CCN(c1ncnc3c1[nH]c1ccccc13)C2 2.06%
CC(=O)c1ccc(S(=O)(=O)N2CCN(c3nc4c(C)c(C)ccc4cc3C#N)CC2)cc1 -11.1%
O=C(C[C@H]1C[C@@H]2c3cc(NC(=O)C4CCC4)ccc3O[C@@H]2[C@@H](CO)O1)NCC(F)(F)F 9.8%
CCOC(=O)C1CCCN(Cc2nc(N)nc(Nc3ccc(OC)cc3)n2)C1 (configuration not stated) -0.574%
CC(=O)C1=C(C)NC(=S)NC1c1ccccc1 (configuration not stated) 13.6%
COC(=O)[C@@]1(Cc2ccc(F)cc2)[C@H]2c3cc(C(=O)N(C)C)n(CCO)c3C[C@H]2CN1C(=O)c1ccccc1 13.3%
N#CCSc1nnc(-c2sc3ccccc3c2Cl)o1 -11.7%
CO[C@H]1CN(C)C(=O)c2cc(NC(C)=O)ccc2OC[C@@H](C)N(Cc2nccs2)C[C@H]1C 20.8%
CO[C@H]1CN(C)C(=O)c2cc(NS(=O)(=O)c3ccc(Cl)cc3)ccc2OC[C@@H](C)N(C)C[C@@H]1C 19.1%
CCNC(=O)C[C@@H]1CC[C@@H]2[C@H](COC[C@@H](O)CN2C(=O)c2ccccn2)O1 -7.64%
COCCNC(=O)C[C@@H]1C[C@H]2c3cc(N(C)C)ccc3O[C@H]2[C@@H](CO)O1 14.4% [at 16 µM]
CCCNC(=O)C[C@@H]1C[C@@H]2c3cc(NC(=O)Cc4ccncc4)ccc3O[C@@H]2[C@H](CO)O1 5.24%
CN(C)C(=O)C[C@H]1C[C@@H]2c3cc(NS(=O)(=O)c4ccc(F)cc4)ccc3O[C@@H]2[C@@H](CO)O1 14.9%
CS(=O)(=O)Nc1ccc2c(c1)[C@H]1C[C@@H](CC(=O)NCCN3CCCCC3)O[C@@H](CO)[C@H]1O2 18.3%
CN(C)C(=O)C[C@@H]1C[C@H]2c3cc(NS(=O)(=O)c4ccc(F)cc4)ccc3O[C@H]2[C@H](CO)O1 37.5%
CS(=O)(=O)Nc1ccc2c(c1)[C@H]1C[C@H](CC(=O)NCc3ccc(-c4ccccc4)cc3)O[C@H](CO)[C@H]1O2 -12.4%
CCCNC(=O)C[C@H]1C[C@H]2c3cc(NC(=O)Cc4ccncc4)ccc3O[C@H]2[C@H](CO)O1 0.858%
CS(=O)(=O)Nc1ccc2c(c1)[C@H]1C[C@H](CC(=O)N3CCc4ccccc4C3)O[C@H](CO)[C@H]1O2 4.05%
CS(=O)(=O)Nc1ccc2c(c1)[C@@H]1C[C@@H](CC(=O)N3CCc4ccccc4C3)O[C@H](CO)[C@@H]1O2 16.9%
O=C(C[C@H]1C[C@@H]2c3cc(NC(=O)C4CCOCC4)ccc3O[C@@H]2[C@H](CO)O1)NCc1ccccc1 -0.474%
O=C(C[C@@H]1C[C@@H]2c3cc(NC(=O)c4ccc5c(c4)OCO5)ccc3O[C@@H]2[C@@H](CO)O1)NCc1ccc(Oc2ccccc2)cc1 -9.82% [at 30 µM]
COC(=O)C[C@@H]1C[C@H]2c3cc(NS(=O)(=O)c4cccc(OC)c4)ccc3O[C@H]2[C@@H](CO)O1 53.6%
O=C(C[C@@H]1C[C@H]2c3cc(NC(=O)C4CCOCC4)ccc3O[C@H]2[C@@H](CO)O1)NCc1ccccc1 6.66%
O=C(C[C@@H]1C[C@@H]2c3cc(NC(=O)C4CCC4)ccc3O[C@@H]2[C@@H](CO)O1)NCc1ccc2c(c1)OCO2 -14.9%
O=C(C[C@@H]1C[C@H]2c3cc(NC(=O)Nc4ccc(F)cc4)ccc3O[C@H]2[C@H](CO)O1)NCC1CC1 38.6%
CN(C)C(=O)C[C@@H]1C[C@@H]2c3cc(NS(=O)(=O)c4ccc(F)cc4)ccc3O[C@@H]2[C@@H](CO)O1 28%
O=C(C[C@@H]1C[C@@H]2c3cc(NS(=O)(=O)c4ccc(F)cc4)ccc3O[C@@H]2[C@H](CO)O1)NCc1ccccc1F -1.08%
O=C(C[C@@H]1C[C@@H]2c3cc(NC(=O)Nc4ccccc4)ccc3O[C@@H]2[C@@H](CO)O1)NCc1ccccc1 12.8% [at 30 µM]
O=C(C[C@H]1C[C@@H]2c3cc(NC(=O)Nc4ccc(F)cc4)ccc3O[C@@H]2[C@@H](CO)O1)NCC1CC1 -7.22%
O=C(C[C@H]1C[C@H]2c3cc(NS(=O)(=O)c4ccc(F)cc4)ccc3O[C@H]2[C@@H](CO)O1)NCc1ccccc1F 27.6%
Cc1cc(C(=O)N2CCC(C(=O)O)CC2)c(C(F)(F)F)o1 -13.1%
CCN(CC)S(=O)(=O)c1cccc(NC(=O)c2ccc(-n3nc(C)cc3C)cc2)c1 -21.6%
CCc1nnc(NC(=O)[C@@H](NC(=O)c2cccc(S(=O)(=O)N(CC)CC)c2)C(C)C)s1 -4.25%
Cc1cc(Nc2cccc(C(F)(F)F)c2)cc(=O)n1-c1cccc(C(F)(F)F)c1 -4.17%
O=C(Nc1cccc(C(F)(F)F)c1)c1ccc(Cn2cc(Br)cn2)o1 -20.7%
O=C(C[C@H]1C[C@H]2c3cc(NC(=O)C4CCC4)ccc3O[C@H]2[C@@H](CO)O1)NCc1ccc2c(c1)OCO2 7.29% [at 30 µM]
O=C(NCc1cccc(F)c1)[C@@H]1[C@@H](CO)[C@@H]2Cn3c(ccc(-c4cccnc4)c3=O)[C@H]1N2CC1CC1 5.3%
CN(C)CCCNC(=O)[C@H]1[C@H](CO)[C@H]2Cn3c(ccc(C4=CCCC4)c3=O)[C@H]2N1CCC(F)(F)F 23.1%
Cc1cc(C)c(CN2CCN(C(=O)Cn3ccc(NC(=O)OCc4ccccc4)nc3=O)CC2)c(C)c1 -21.1%
CCCNC(=O)C[C@@H]1C[C@@H]2c3cc(NC(=O)CN(C)C)ccc3O[C@@H]2[C@H](CO)O1 1.88%
C[C@H](CO)N1C[C@H](C)[C@H](CN(C)C(=O)Nc2ccccc2)Oc2c(NS(=O)(=O)c3ccc(F)cc3)cccc2C1=O 77.5% [at 8 µM]
